In PubChem BioAssay (NCI):
Several values for one entry are separate records, joined by “and”; a condition that tells them apart may be missing. Identical values can stand only once. This is part of a sample that, as a whole, favours compounds with a hit. Of some 79,000 tested, about 15% had one in any assay. Activity calls are given as the source filed them. No stated cut-off is given here; in the data, active means growth inhibition above about 70%; inactive means the rest.

Test: NCI Yeast Anticancer Drug Screen. Data for the bub3 strain (AID 167)
Conditions: S. cerevisiae bub3 mutant strain, at 50.0 µM, hits give high values
Method in brief: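 In this screen, a yeast mutant lacking normal mitotic checkpoint function is challenged with compound. Relative growth versus vehicle gives the inhibition value.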

Question: Which growth inhibition does the source give for `C=C1C(=O)OC2/C=C(/C)C3CC(O)C(C)(CC(OC(=O)/C(C)=C/C)C12)O3` (stereo unspecified) here?
Answer: The growth inhibition was -5.25% (inactive) and -26.3% (inactive).

Question: For `O=C(O)C(Cc1ccc(O)cc1)NS(=O)(=O)Cc1ccccc1` (stereo unspecified), which growth inhibition is on record?
Answer: Its growth inhibition is -55.3% (inactive) and 19.9% (inactive).

Question: With `N#Cc1c(-c2ccccc2)cc(-c2ccccc2)n(C2OC(CO)C(O)C(O)C2O)c1=O` (stereo unspecified) as the compound, how does the growth inhibition read?
Answer: Its growth inhibition is 5.65% (inactive) and 8.3% (inactive).

Question: For `O=C1NC(=O)C(CO)(c2ccccc2)N1` (stereo unspecified), which growth inhibition is on record?
Answer: The growth inhibition was 0.95% (inactive) and 10.4% (inactive).

Question: With `CSCCC(NC(=O)CN)C(=O)O` (stereo unspecified) as the compound, how does the growth inhibition read?
Answer: The growth inhibition was -7.15% (inactive) and -13.8% (inactive).

Question: Which growth inhibition does the source give for `CCCCc1ccc(OC2OC(COC(C)=O)C(OC(C)=O)C(OC(C)=O)C2OC(C)=O)cc1` (stereo unspecified) here?
Answer: Its growth inhibition is -32.5% (inactive) and -4.9% (inactive).

Question: Which growth inhibition does the source give for `CC(C)(C)CC(C)(C)c1ccc(O)c(SSc2cc(C(C)(C)CC(C)(C)C)ccc2O)c1` here?
Answer: Its growth inhibition is 11.5% (inactive) and 0.5% (inactive).

Question: With `CCCc1ccc(OC2OC(COC(C)=O)C(OC(C)=O)C(OC(C)=O)C2OC(C)=O)cc1` (stereo unspecified) as the compound, how does the growth inhibition read?
Answer: Its growth inhibition is -37% (inactive) and 5.1% (inactive).

Question: With `COc1ccc(COC(=O)NCC(=O)NC(C)C(=O)NC(Cc2ccccc2)C(=O)OCc2ccccc2)cc1` (stereo unspecified) as the compound, how does the growth inhibition read?
Answer: Its growth inhibition is -0.7% (inactive) and 1.65% (inactive).

Question: With `COC1OC2COC(c3ccccc3)OC2C(OC(C)=O)C1OC(C)=O` (stereo unspecified) as the compound, how does the growth inhibition read?
Answer: The growth inhibition was 38.8% (inactive) and 10% (inactive).

Question: Which growth inhibition does the source give for `Cc1cc(Cc2cc(C)c(O)c(C(=O)O)c2)cc(C(=O)O)c1O` here?
Answer: The growth inhibition was 27.3% (inactive) and 4.85% (inactive).
